Reference: PubChem BioAssay (Tox21)
Inconclusive results are not listed. The source made the active and inactive calls. Unless noted, the call rests on the fitted dose curve; in most records, active means well fitted curve in the direction sought with a large enough effect in the repeat runs; inconclusive means weak or mixed curves; inactive means no such curve, though single readings can be large; an effect the other way counts as inactive or inconclusive.

Assays:
[1] = biological target: Progesterone receptor (Homo sapiens) (UniProt P06401); test: qHTS assay to identify small molecule agonists of the progesterone receptor (PR) signaling pathway (AID 1346784; calls by dose curve; further: nearly all actives have a fitted effect of over 30% in size)
How it was run: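 Reporter assay, GripTite PR-UAS-bla HEK 293T cells: 16 hr exposure to DMSO-dissolved compounds at 37C, 5% CO2, in steroid-depleted (2% charcoal-stripped FBS) medium; beta-lactamase measured by FRET fluorescence.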

[2] = qHTS assay to identify small molecule antagonists of the TGF-beta/Smad signaling pathway - cell viability counter screen (AID 1346824); further: nearly all actives have a fitted effect of over 50% in size
How it was run: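 Cytotoxicity counter-screen run in the same wells as the beta-lactamase Smad reporter read: CellTiter-Glo luminescence after 30 min at room temperature. HEK 293T SBE-bla cells had 5 hr compound exposure at 37 C with TGF-beta1 (0.25 ng/mL stock).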

[3] = qHTS assay to identify small molecule agonists of the TGF-beta/Smad signaling pathway (AID 1346859; active means well fitted activation curve with a large enough effect in the signal ratio in the repeat runs, not every such curve was filed as active; the % refers to the signal ratio; further: series mostly up to about 77 µM)
How it was run: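 Screening used HEK 293T SBE-bla cells at 4,000/well. Test agents: 5 hr, 37 C. Detection: FRET substrate, 2 hr RT, then excitation 405 nm with emissions at 460 and 530 nm.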

[4] = biological target: Thyrotropin-releasing hormone receptor (Homo sapiens) (UniProt P34981); test: qHTS assay to identify small molecule antagonists of the thyrotropin-releasing hormone receptor (TRHR) signaling pathway (AID 1346877; active means well fitted inhibition curve with a large enough effect in the repeat runs, not every such curve was filed as active; further: series mostly up to about 51 µM)
How it was run: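 Antagonism is measured as suppression of the calcium response to 1 nM TRH in TRHR-HEK293 cells that have been dye-loaded for 2 h at 37 °C after overnight plating. Each compound is tested at 15 concentrations in triplicate.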

[5] = biological target: Thyrotropin-releasing hormone receptor (Homo sapiens) (UniProt P34981); test: qHTS assay to identify small molecule agonists of the thyrotropin-releasing hormone receptor (TRHR) signaling pathway (AID 1346891; calls by dose curve; further: series mostly up to about 58 µM)
How it was run: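 Readout was intracellular calcium fluorescence in TRHR-Hek293 cells. Cells were incubated 18 h, dye-loaded 2 h at 37 °C, and treated with compound in agonist mode.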

[6] = Human pregnane X receptor (PXR) small molecule agonists, qHTS cell viability counter screen (AID 1346977); further: nearly all actives have a fitted effect of over 50% in size; further: potency means the concentration at half of the fitted maximal effect
How it was run: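 In each well, the PXR reporter HepG2 line was checked for viability: CellTiter-Fluor reagent added 23hr post-dosing, fluorescence read after 1hr incubation at 37C.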

[7] = Caspase-3/7 induction in HepG2 cells by small molecules, qHTS assay (AID 1346978); further: nearly all actives have a fitted effect of over 15% in size
How it was run: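 Caspase-3/7 induction was measured by Caspase-Glo 3/7 luminescence (30 min, room temperature) after a 17 hr compound exposure of wild-type HepG2 cells seeded at 2,000 per well and pre-incubated 5 hr.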

[8] = Caspase-3/7 induction in CHO-K1 cells by small molecules, qHTS assay (AID 1346980); further: nearly all actives have a fitted effect of over 15% in size
How it was run: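 Luminescent Caspase-Glo 3/7 read (30min, room temperature) quantified apoptosis induction. Cells were wild-type CHO-K1, treated with compound for 17hr at 37 C and 5% CO2.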

[9] = Caspase-3/7 induction in HepG2 cells by small molecules, qHTS cell viability counter screen (AID 1346981); further: nearly all actives have a fitted effect of over 30% in size; further: potency means the concentration at half of the fitted maximal effect; on activity change, negative = cytotoxicity: series mostly up to about 92 µM
How it was run: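 Cell viability is measured as a cytotoxicity counter screen alongside the Caspase-Glo 3/7 readout in identical wells. Wild-type HepG2 cells are treated with test compounds for 16 hr at 37 C before CellTiter-Fluor addition and a 1-hr incubation.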

[10] = biological target: Nuclear receptor subfamily 1 group I member 2 (Homo sapiens) (UniProt O75469); test: Human pregnane X receptor (PXR) small molecule agonists, qHTS assay (AID 1346982); further: nearly all actives have a fitted effect of over 35% in size; further: potency means the concentration at half of the fitted maximal effect
How it was run: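 Cells: HepG2 stably carrying PXR-Luc. Medium held 5% charcoal-stripped FBS. Compounds in DMSO added after 5 hr plating, incubated 24 hr, then luminescence quantified with ONE-Glo.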

[11] = biological target: Cytochrome P450 2D6 (Homo sapiens) (UniProt P10635); test: Cytochrome P450 Family 2 Subfamily D Member 6 (CYP2D6) small molecule antagonists: luciferase reporter qHTS assay (AID 1671196); further: nearly all actives have a fitted effect of over 50% in size; further: potency means the concentration at half of the fitted maximal effect; on activity change, negative = inhibition: series mostly up to about 120 µM
How it was run: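 Enzyme and proluciferin substrate were first combined with test chemical for 10 min at room temperature. Adding NADPH regeneration solution started a 1 h reaction, stopped with luciferin detection reagent and read by luminescence 20 min later.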

[12] = biological target: Cytochrome P450 2C9 (Homo sapiens) (UniProt P11712); test: Cytochrome P450 Family 2 Subfamily C Member 9 (CYP2C9) small molecule antagonists: luciferase reporter qHTS assay (AID 1671198); further: nearly all actives have a fitted effect of over 50% in size; further: potency means the concentration at half of the fitted maximal effect; on activity change, negative = inhibition: series mostly up to about 120 µM
How it was run: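 Enzyme-substrate mix preincubated with compound 10 min at room temperature; reaction started with NADPH regeneration solution, 1 h 37C. Luminescent luciferin product read after 20 min detection reagent.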

[13] = qHTS assay to identify small molecule agonists of the TGF-beta/Smad signaling pathway - cell viability counter screen (AID 1346829); further: top concentration of the series differs between compounds; nearly all actives have a fitted effect of over 45% in size
How it was run: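 In parallel with the Smad reporter read, viability of HEK 293T cells stably carrying SBE-bla is quantified by ATP luminescence following 5 hr compound treatment.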

[14] = biological target: Nuclear receptor subfamily 1 group I member 2 (Rattus norvegicus) (UniProt Q9R1A7); test: Rat pregnane X receptor (rPXR) activation by small molecules, qHTS assay (AID 1346983); details: rPXR luciferase reporter cells, One-Glo luminescence, 24 h; max activation: hits give high values; further: nearly all actives have a fitted effect of over 20% in size
How it was run: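 Luminescent readout (One-Glo luciferase, 30 min room temperature) followed 24 hr compound treatment at 37 C of rPXR cells plated 2,000 per well and preincubated 5hr; qHTS format with compounds delivered in DMSO.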

[15] = biological target: Nuclear receptor subfamily 1 group I member 2 (Homo sapiens) (UniProt O75469); test: CYP3A4 induction through human pregnane X receptor (PXR) by small molecules, qHTS assay (AID 1346984); further: nearly all actives have a fitted effect of over 40% in size
How it was run: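 Quantitative HTS in DPX-2 cells, i.e. HepG2 transfected with PXR response element and CYP3A4-promoter luciferase. Compounds in DMSO incubated 24hr at 37C; then P450-Glo CYP3A4 substrate, 3uM final, 3hr; One-Glo luminescence.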

[16] = biological target: Cytochrome P450 2C19 (Homo sapiens) (UniProt P33261); test: Cytochrome P450 Family 2 Subfamily C Member 19 (CYP2C19) small molecule antagonists: luciferase reporter qHTS assay (AID 1671197); further: nearly all actives have a fitted effect of over 65% in size; further: potency means the concentration at half of the fitted maximal effect; on activity change, negative = inhibition: series mostly up to about 120 µM
How it was run: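 Compounds were tested on CYP2C19 activity via proluciferin conversion to luciferin. The 37C, 1 h reaction followed NADPH addition; detection reagent stopped it.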

[17] = Caspase-3/7 induction in CHO-K1 cells by small molecules, qHTS cell viability counter screen (AID 1346979); further: nearly all actives have a fitted effect of over 35% in size; further: potency means the concentration at half of the fitted maximal effect
How it was run: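 Following a 5hr settling period, CHO-K1 cells at 1,500 per well received DMSO-dissolved compounds. Cell viability was quantified 16hr later by CellTiter-Fluor fluorescence, measured after 1hr with reagent at 37C.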

[18] = biological target: Progesterone receptor (Homo sapiens) (UniProt P06401); test: qHTS assay to identify small molecule antagonists of the progesterone receptor (PR) signaling pathway (AID 1346795; active means well fitted inhibition curve with a large enough effect in the signal ratio in the repeat runs, not every such curve was filed as active; the % refers to the signal ratio)
How it was run: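 Stimulus R5020 at 1 nM final; cells HEK293T PR-UAS-bla; medium with 2% charcoal-stripped FBS; compound exposure 16 hr at 37C, 5% CO2; detection by FRET beta-lactamase substrate, 2 hr, room temperature.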

[19] = qHTS assay to identify small molecule antagonists of the progesterone receptor (PR) signaling pathway - cell viability counter screen (AID 1346798)
How it was run: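 In the same plates used for the beta-lactamase readout, cell viability of compound- and R5020-treated PR-UAS-bla HEK293T cells (16 hr, 37C) was assessed by CellTiter-Glo luminescence.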

[20] = qHTS assay to identify small molecule agonists of the progesterone receptor (PR) signaling pathway - cell viability counter screen (AID 1346799; calls by dose curve; further: nearly all actives have a fitted effect of over 45% in size)
How it was run: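 Multiplexed viability read: CellTiter-Glo luminescence, 30 min RT, following LiveBLAzer FRET measurement on PR-UAS-bla HEK293T cells exposed to compounds 16 hr.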
On the % scale 0 is the no-effect control and ±100 the full control effect.

Chain of Cytochrome P450 2C19 (Homo sapiens) (P33261 whole entry, looked up): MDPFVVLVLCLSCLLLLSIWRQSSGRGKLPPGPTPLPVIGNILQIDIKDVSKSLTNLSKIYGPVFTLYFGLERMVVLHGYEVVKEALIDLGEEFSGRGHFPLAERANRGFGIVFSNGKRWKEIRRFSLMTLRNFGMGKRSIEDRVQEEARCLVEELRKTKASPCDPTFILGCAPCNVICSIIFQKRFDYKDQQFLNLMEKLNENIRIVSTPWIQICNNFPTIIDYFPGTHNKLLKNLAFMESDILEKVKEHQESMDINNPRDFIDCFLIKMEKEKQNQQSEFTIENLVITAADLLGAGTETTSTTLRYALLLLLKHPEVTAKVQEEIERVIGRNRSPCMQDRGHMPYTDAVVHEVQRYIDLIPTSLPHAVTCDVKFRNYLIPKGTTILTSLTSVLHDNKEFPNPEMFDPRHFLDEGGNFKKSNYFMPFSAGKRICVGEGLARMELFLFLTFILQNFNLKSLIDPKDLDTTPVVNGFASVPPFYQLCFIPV
Chain of Progesterone receptor (Homo sapiens) (P06401 whole entry, looked up): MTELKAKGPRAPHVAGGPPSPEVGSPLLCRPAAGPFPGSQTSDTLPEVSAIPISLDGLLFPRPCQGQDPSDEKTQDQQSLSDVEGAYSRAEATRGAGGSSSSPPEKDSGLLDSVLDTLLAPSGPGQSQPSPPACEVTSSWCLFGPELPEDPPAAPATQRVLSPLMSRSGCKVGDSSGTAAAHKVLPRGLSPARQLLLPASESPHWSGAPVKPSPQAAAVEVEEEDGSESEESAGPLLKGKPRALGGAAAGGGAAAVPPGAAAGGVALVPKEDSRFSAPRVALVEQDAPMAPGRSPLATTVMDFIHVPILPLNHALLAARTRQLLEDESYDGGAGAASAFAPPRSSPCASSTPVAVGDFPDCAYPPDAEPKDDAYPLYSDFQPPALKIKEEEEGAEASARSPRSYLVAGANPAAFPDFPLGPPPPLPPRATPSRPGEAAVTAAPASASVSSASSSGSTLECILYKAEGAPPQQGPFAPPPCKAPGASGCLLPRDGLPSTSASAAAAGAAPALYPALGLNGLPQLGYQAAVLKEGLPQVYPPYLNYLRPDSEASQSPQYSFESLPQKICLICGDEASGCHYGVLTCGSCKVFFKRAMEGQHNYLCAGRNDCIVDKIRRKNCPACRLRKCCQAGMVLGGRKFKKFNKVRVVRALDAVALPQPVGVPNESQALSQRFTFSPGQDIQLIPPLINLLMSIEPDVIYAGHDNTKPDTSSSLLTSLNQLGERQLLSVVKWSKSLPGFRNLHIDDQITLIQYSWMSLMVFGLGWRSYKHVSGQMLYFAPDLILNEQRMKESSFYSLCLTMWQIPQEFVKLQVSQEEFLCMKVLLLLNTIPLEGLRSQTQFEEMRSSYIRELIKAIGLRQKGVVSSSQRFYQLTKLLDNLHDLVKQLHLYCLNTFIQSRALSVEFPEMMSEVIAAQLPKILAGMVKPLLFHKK
Chain of Cytochrome P450 2C9 (Homo sapiens) (P11712 whole entry, looked up): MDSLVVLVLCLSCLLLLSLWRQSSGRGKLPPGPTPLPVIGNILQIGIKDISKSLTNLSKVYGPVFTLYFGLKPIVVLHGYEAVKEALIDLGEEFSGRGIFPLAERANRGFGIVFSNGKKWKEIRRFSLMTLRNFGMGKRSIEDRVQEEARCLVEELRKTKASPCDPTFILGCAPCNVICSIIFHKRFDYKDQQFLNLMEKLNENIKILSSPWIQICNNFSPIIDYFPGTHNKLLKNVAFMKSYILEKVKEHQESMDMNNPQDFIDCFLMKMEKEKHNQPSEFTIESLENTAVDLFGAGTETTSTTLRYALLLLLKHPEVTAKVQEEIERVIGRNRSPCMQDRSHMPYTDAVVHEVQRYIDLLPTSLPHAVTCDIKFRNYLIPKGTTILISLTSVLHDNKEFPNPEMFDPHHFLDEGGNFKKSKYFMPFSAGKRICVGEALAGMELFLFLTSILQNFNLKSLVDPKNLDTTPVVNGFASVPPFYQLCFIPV
Chain of Cytochrome P450 2D6 (Homo sapiens) (P10635 whole entry, looked up): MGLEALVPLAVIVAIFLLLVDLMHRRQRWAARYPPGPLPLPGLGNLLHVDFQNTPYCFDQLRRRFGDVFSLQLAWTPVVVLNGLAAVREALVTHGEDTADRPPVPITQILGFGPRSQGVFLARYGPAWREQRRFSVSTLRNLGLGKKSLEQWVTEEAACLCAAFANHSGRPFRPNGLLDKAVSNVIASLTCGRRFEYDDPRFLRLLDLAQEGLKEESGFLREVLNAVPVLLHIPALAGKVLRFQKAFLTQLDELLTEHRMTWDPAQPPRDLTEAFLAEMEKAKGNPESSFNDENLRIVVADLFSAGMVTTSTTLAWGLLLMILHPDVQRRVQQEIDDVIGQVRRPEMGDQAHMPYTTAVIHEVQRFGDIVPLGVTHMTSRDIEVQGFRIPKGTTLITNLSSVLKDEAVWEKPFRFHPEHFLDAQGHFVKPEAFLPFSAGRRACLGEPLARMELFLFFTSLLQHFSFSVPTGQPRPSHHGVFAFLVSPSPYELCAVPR
Chain of Thyrotropin-releasing hormone receptor (Homo sapiens) (P34981 whole entry, looked up): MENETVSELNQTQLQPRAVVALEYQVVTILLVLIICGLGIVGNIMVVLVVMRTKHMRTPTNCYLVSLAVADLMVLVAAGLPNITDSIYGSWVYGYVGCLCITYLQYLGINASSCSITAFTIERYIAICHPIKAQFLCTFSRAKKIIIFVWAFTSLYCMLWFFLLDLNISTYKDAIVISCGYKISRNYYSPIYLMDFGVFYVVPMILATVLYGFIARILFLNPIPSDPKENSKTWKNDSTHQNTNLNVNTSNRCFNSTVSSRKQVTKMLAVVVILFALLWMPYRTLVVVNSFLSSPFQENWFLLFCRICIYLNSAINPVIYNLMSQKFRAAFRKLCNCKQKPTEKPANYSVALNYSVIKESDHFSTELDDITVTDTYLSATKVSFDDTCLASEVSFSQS
Chain of Nuclear receptor subfamily 1 group I member 2 (Rattus norvegicus) (Q9R1A7 whole entry, looked up): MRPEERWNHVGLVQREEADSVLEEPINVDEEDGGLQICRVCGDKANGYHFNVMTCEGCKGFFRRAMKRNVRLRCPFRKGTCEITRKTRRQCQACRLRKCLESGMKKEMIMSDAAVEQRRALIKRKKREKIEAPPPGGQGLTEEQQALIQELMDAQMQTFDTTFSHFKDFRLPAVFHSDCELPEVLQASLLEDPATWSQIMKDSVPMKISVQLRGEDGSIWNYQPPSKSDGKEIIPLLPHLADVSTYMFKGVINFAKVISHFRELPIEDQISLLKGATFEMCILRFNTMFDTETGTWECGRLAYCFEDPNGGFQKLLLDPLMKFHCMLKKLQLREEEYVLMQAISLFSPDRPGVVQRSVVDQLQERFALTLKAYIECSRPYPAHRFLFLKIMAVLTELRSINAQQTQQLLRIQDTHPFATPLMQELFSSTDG
Chain of Nuclear receptor subfamily 1 group I member 2 (Homo sapiens) (O75469 whole entry, looked up): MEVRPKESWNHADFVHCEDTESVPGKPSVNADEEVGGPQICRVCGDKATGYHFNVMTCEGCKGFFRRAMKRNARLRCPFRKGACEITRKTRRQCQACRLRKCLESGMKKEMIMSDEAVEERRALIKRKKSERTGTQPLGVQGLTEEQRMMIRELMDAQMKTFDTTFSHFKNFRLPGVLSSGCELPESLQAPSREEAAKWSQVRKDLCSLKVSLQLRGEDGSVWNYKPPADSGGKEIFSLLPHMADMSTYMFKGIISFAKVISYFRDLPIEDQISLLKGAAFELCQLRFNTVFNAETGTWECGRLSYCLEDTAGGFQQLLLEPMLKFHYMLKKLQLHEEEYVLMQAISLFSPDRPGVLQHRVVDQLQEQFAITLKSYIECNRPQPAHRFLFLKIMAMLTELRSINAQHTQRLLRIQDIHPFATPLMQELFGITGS

CN(C)c1ccc(N=NS(=O)(=O)O)cc1
active: Potency [6] 20.4 µM | Potency [9] 25 µM | Potency [10] 21.7 µM | Potency [11] 7.94 µM | Potency [12] 5.09 µM
inactive: outcome [1] | Potency [2] | Potency [3] | Potency [4] | Potency [5] | Potency [7] | Potency [8]

S=P(N1CC1)(N1CC1)N1CC1
inactive: outcome [1] | Potency [13] | Potency [3] | Potency [4] | Potency [5] | Potency [6] | Potency [7] | Potency [8] | max activation [14] -4.01% | Potency [15]
active: Potency [11] 48.6 µM | Potency [16] 9.42 µM | Potency [12] 19.3 µM

N[C@@H](CSSC[C@H](N)C(=O)O)C(=O)O
inactive: activation [1] -4.21% [at 0.349 µM] | viability change, negative = cytotoxic [2] -1.61% [at 0.29 µM] | activity change, negative = cytotoxicity [13] 1.93% [at 0.29 µM] | activation [3] 1.61% [at 0.29 µM] | activity change, negative = cytotoxicity [6] -23% [at 0.349 µM] | caspase activation [7] 0.0664% [at 0.349 µM] | activity change, negative = cytotoxicity [17] -1.36% [at 0.349 µM] | caspase-3/7 activation [8] 0.0732% [at 0.349 µM] | activity change, negative = cytotoxicity [9] 6.72% [at 0.349 µM] | activation [10] -0.742% [at 0.349 µM] | max activation [14] -1.39% | Potency [15] | activity change, negative = inhibition [11] -4.15% [at 0.435 µM] | activity change, negative = inhibition [16] -14.3% [at 0.435 µM] | activity change, negative = inhibition [12] 1.25% [at 0.435 µM]

CC(=O)O[C@@H]1C[C@@H]2CC[C@@]1(C)C2(C)C
inactive: Potency [18] | Potency [19] | Potency [20] | Potency [2] | Potency [13] | Potency [3] | Potency [4] | Potency [5] | Potency [6] | Potency [7] | Potency [17] | Potency [8] | Potency [9] | Potency [10] | Potency [16] | Potency [12]

CCOC(=O)[C@@](C)(N)Cc1ccc(O)c(O)c1
active: Potency [11] 8.71 µM
inactive: outcome [1] | Potency [2] | Potency [13] | Potency [3] | Potency [4] | Potency [5] | Potency [6] | Potency [7] | Potency [9] | Potency [10] | max activation [14] -0.299% | Potency [15] | Potency [12]

O=C(c1ccccc1)c1cc(Cl)ccc1O
active: Potency [11] 37.9 µM | Potency [16] 1.9 µM | Potency [12] 33.8 µM
inactive: outcome [1] | Potency [2] | Potency [13] | Potency [3] | Potency [4] | Potency [5] | Potency [6] | Potency [7] | Potency [17] | Potency [8] | Potency [9]

NC(=O)C(=O)N/N=C/c1ccc([N+](=O)[O-])o1
inactive: Potency [18] | Potency [19] | Potency [20] | Potency [2] | Potency [13] | Potency [3] | Potency [4] | Potency [5] | Potency [6] | Potency [7] | Potency [8] | Potency [9] | Potency [10] | max activation [14] -0.701% | Potency [15] | Potency [11] | Potency [16]
active: Potency [17] 23.7 µM

CC(C)OC(=O)c1cc(C(=O)OC(C)C)cc([N+](=O)[O-])c1
active: Potency [10] 19.8 µM | Potency [11] 6.87 µM | Potency [16] 0.0816 µM | Potency [12] 0.84 µM
inactive: outcome [1] | Potency [13] | Potency [3] | Potency [4] | Potency [5] | Potency [7] | Potency [8]
